In PubChem BioAssay (Tox21) one finds Potency and PLD induction data, which are given here for 21 compounds.

Experiment [1] is described as follows: qHTS assay to identify aromatase inhibitors - cell viability counter screen (AID 743084).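 Note: cells stimulated with testosterone during compound exposure; nearly all actives have a fitted effect of over 55% in size.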 Note: potency is the fitted concentration of half-maximal effect.
The target of experiment [2] is Aryl hydrocarbon receptor (Homo sapiens) (UniProt P35869). Kind of experiment: qHTS assay to identify small molecule that activate the aryl hydrocarbon receptor (AhR) signaling pathway (AID 743085).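 Note: HG2L7.5c1 human HepG2 liver cells with stably integrated DRE-driven firefly reporter; series mostly up to about 70 µM; nearly all actives have a fitted effect of over 15% in size.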 Summed up: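 Cell line HG2L7.5c1 (human hepatoma, 20× DRE-luc). Plated, 5 h 37C, compound/DMSO added, 24 h 37C. CellTiter-Fluor 30 min 37C → fluorescence; then ONE-Glo 30 min RT → luminescence.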
Chain of Aryl hydrocarbon receptor (Homo sapiens) (P35869 whole entry, looked up): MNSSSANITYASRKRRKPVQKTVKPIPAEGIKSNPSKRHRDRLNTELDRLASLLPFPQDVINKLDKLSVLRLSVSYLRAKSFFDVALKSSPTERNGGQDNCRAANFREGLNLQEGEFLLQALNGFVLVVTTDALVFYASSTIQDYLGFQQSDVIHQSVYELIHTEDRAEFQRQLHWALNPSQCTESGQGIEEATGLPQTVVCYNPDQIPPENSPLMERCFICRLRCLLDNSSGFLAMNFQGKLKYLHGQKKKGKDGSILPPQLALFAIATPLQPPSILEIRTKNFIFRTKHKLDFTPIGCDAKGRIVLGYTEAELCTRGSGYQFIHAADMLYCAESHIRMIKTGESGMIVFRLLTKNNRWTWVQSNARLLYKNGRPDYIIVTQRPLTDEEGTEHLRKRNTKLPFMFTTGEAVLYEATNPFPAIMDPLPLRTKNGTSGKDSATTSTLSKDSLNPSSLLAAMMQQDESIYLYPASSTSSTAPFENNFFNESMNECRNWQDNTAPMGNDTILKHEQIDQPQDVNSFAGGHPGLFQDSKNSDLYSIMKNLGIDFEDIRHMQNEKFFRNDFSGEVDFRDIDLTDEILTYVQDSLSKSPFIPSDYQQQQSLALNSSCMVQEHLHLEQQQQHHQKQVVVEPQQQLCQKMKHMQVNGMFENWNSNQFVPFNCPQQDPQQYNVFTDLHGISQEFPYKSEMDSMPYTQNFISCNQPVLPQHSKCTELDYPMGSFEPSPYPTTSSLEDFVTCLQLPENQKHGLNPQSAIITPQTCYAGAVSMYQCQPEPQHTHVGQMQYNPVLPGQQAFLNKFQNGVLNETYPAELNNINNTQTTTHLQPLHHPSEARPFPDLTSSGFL
(In general: Quantitative high-throughput screening tests each substance at several concentrations.)

A short description of experiment [3]: qHTS assay to identify small molecule that activate the aryl hydrocarbon receptor (AhR) signaling pathway - cell viability counter screen (AID 743086). Note: nearly all actives have a fitted effect of over 45% in size. Note: potency is the fitted concentration of half-maximal effect. Summed up:
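HepG2-AhR-luc (HG2L7.5c1) cells, 4000/well, treated 24 h at 37 C with compound; viability measured as CellTiter-Fluor fluorescence after 30 min in the same wells as the luciferase read.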

The target of experiment [4] is Peroxisome proliferator-activated receptor gamma (Homo sapiens) (UniProt P37231). As to the kind of experiment: qHTS assay to identify small molecule agonists of the peroxisome proliferator-activated receptor gamma (PPARg) signaling pathway (AID 743094; active = well fitted activation curve with a large enough effect in the signal ratio in the repeat runs, not every such curve was filed as active; the % refers to the signal ratio). The method, boiled down: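 Following 5 h plating at 37C, PPARg-bla HEK293H cells receive compound or DMSO for 17 h; fluorescence intensity is recorded after LiveBLAzer B/G loading for 1 h at room temperature.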
Chain of Peroxisome proliferator-activated receptor gamma (Homo sapiens) (P37231 whole entry, looked up): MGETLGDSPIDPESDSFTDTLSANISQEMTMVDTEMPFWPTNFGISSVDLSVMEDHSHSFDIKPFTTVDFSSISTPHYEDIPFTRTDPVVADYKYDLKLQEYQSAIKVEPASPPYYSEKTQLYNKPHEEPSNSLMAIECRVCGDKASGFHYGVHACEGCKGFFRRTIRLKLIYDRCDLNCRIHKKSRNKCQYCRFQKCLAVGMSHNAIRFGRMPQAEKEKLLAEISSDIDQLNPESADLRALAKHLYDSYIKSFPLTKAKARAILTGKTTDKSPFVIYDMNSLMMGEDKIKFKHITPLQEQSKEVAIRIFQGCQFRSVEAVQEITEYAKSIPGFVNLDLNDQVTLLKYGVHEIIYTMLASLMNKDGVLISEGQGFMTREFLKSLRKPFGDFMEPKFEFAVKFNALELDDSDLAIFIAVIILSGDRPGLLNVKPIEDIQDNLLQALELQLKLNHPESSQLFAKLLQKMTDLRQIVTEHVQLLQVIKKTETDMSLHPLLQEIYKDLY

Experiment [5] can be described thus: qHTS assay to identify small molecule phospholipidosis (PLD) inducers (AID 1259344; active = well fitted curve in the direction sought with a large enough effect; an effect the other way counts as inactive or inconclusive). Summed up: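 HepG2 cells, 900/well, treated with compound plus LipidTOX Red for 24 h at 37 C; amiodarone positive and DMSO negative controls. Fixed with paraformaldehyde/Hoechst, then high-content imaging scored LipidTOX pit count and integrated intensity per well and per cell.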

Inconclusive results are not listed. Values without a mark were called inactive. Calls of active or inactive are those of the source. Unless noted, calls come from the whole dose curve; as a rule, active = well fitted curve in the direction sought with a large enough effect in the repeat runs; inconclusive = weak or mixed curves; inactive = no such curve, though single readings can be large; an effect the other way counts as inactive or inconclusive.
% is set by controls: 0 for no effect and ±100 for the full control effect.

For the compound `O=c1[nH]cnc2[nH]cc(CN3CCCCC3)c12`, the Potency entry in experiment [1], in experiment [2], in experiment [3] and in experiment [4] was “inactive” in each case. Moreover, the PLD induction in experiment [5] was 1.92% [at 1.53 µM].
Consider `CCNC(=O)[C@@H]1CCCN1C(=O)[C@H](CCCN=C(N)N)NC(=O)[C@H](CC(C)C)NC(=O)[C@@H](CC(C)C)NC(=O)[C@H](Cc1ccc(O)cc1)NC(=O)[C@H](CO)NC(=O)[C@H](Cc1c[nH]c2ccccc12)NC(=O)[C@H](Cc1cnc[nH]1)NC(=O)[C@@H]1CCC(=O)N1`, for which the Potency result in experiment [1], in experiment [2], in experiment [3], in experiment [4] and in experiment [5] was “inactive” in each case.
On to `O=P(O)(O)C(Sc1ccc(Cl)cc1)P(=O)(O)O`, for which the Potency result in experiment [1], in experiment [2], in experiment [3], in experiment [4] and in experiment [5] was “inactive” each time.
In the case of `Cc1nnc(C(C)C)n1C1C[C@H]2CC[C@@H](C1)N2CC[C@H](NC(=O)C1CCC(F)(F)CC1)c1ccccc1` (some centres undefined), the Potency entry in experiment [1], in experiment [2], in experiment [3] and in experiment [4] was “inactive” each time. In addition, in experiment [5], the PLD induction was -2.27% [at 7.66 µM].
For the compound `CCCC(=O)Nc1ncnc2c1ncn2[C@@H]1O[C@@H]2COP(=O)(O)O[C@H]2[C@H]1OC(=O)CCC`, the Potency entry in experiment [1], in experiment [2], in experiment [3] and in experiment [5] was “inactive” each time.
`CN[C@@H]1CCc2[nH]c3ccc(C(N)=O)cc3c2C1`: the Potency result in experiment [1], in experiment [2], in experiment [3] and in experiment [4] was “inactive” throughout. In experiment [5], the PLD induction was -1.34% [at 1.53 µM].
Take `C[C@H](CSC(=O)c1ccccc1)C(=O)N1C[C@@H](Sc2ccccc2)C[C@H]1C(=O)O`: the Potency entry in experiment [1], in experiment [2], in experiment [3], in experiment [4] and in experiment [5] was “inactive” throughout.
Regarding `CO[C@H]1[C@@H](O)[C@H](N)[C@@H](O[C@H]2O[C@H]([C@H](C)N)CC[C@H]2N)[C@H](O)[C@@H]1N(C)C(=O)CN`, the Potency result in experiment [1], in experiment [2], in experiment [3], in experiment [4] and in experiment [5] was “inactive” each time.
Regarding `O=C(Cn1c(=O)sc2ccc(Cl)cc21)N1CCN(CCO)CC1`, the Potency result in experiment [1], in experiment [2], in experiment [3] and in experiment [4] was “inactive” in each case. Further, in experiment [5], the PLD induction was 3.19% [at 7.66 µM].
For `CCCCc1cc2c(=O)c(C(=O)OC)c[nH]c2cc1OCc1ccccc1`, the Potency entry in experiment [1], in experiment [2], in experiment [3], in experiment [4] and in experiment [5] was “inactive” throughout.
In the case of `CO[C@@H]1[C@@H](O[C@@H]2O[C@H](C)[C@@H](O[C@H]3C[C@@](C)(O)[C@@H](OC(=O)CC(C)C)[C@H](C)O3)[C@H](N(C)C)[C@H]2O)[C@@H](CC=O)C[C@@H](C)[C@@H](O)/C=C/C=C/C[C@@H](C)OC(=O)C[C@H]1O`, the Potency entry in experiment [1], in experiment [2], in experiment [3], in experiment [4] and in experiment [5] was “inactive” in each case.
Consider `O=S(O)CNc1ccc(S(=O)(=O)c2ccc(NCS(=O)O)cc2)cc1`, for which the Potency result in experiment [1], in experiment [2], in experiment [3], in experiment [4] and in experiment [5] was “inactive” each time.
On to `CCCC(CCC)C(N)=O`, for which the Potency entry in experiment [1], in experiment [2], in experiment [3] and in experiment [4] was “inactive” each time. Also, in experiment [5], the PLD induction is 0.287% [at 7.66 µM].
Take `CC(C)(C)CC(=O)OCC(=O)[C@@]12OC(C)(C)O[C@@H]1C[C@H]1[C@@H]3CCC4=CC(=O)C=C[C@]4(C)[C@@]3(F)[C@@H](O)C[C@@]12C`: the Potency entry in experiment [1], in experiment [2], in experiment [3], in experiment [4] and in experiment [5] was “inactive” each time.
On to `C=C1CC2C3CCC4=CC(=O)C=C[C@]4(C)[C@@]3(F)[C@@H](O)C[C@]2(C)[C@@]1(O)C(=O)COC(C)=O` (some centres undefined), for which the Potency result in experiment [1], in experiment [2], in experiment [3] and in experiment [4] was “inactive” in each case. The PLD induction in experiment [5] was -8.32% [at 7.66 µM].
Consider `C[C@@H]1C/C=C/C=C/C=C/C=C/[C@H](O[C@@H]2O[C@H](C)[C@@H](O)[C@H](N)[C@@H]2O)C[C@@H]2O[C@](O)(C[C@@H](O)C[C@H]3O[C@@H]3/C=C/C(=O)O1)C[C@H](O)[C@H]2C(=O)O`, for which the Potency entry in experiment [1], in experiment [2], in experiment [3], in experiment [4] and in experiment [5] was “inactive” throughout.
Turning to `O=P(O)(O)OC(Cn1cncn1)(Cn1cncn1)c1ccc(F)cc1F`, the Potency entry in experiment [1], in experiment [2], in experiment [3], in experiment [4] and in experiment [5] was “inactive” throughout.
In the case of `CCCN(CC)C(CC)C(=O)Nc1c(C)cccc1C` (centres undefined), the Potency entry in experiment [1], in experiment [2], in experiment [3], in experiment [4] and in experiment [5] was “inactive” throughout.
On to `N[C@@H](C(=O)N[C@@H]1C(=O)N2C(C(=O)O)=C(Cl)CC[C@H]12)c1ccccc1`, for which the Potency entry in experiment [1], in experiment [2], in experiment [3], in experiment [4] and in experiment [5] was “inactive” throughout.
On to `C/C1=C2N=C(/C=C3N=C(/C(C)=C4\[N-]C(C(CC(N)=O)C4(C)CCC(=O)NCC(C)OP(=O)([O-])OC4C(CO)OC(n5cnc6cc(C)c(C)cc65)C4O)C4(C)N=C1C(CCC(N)=O)C4(C)CC(N)=O)C(CCC(N)=O)C\3(C)C)C(CCC(N)=O)C/2(C)CC(N)=O.[CH3-].[Co+3]` (centres undefined), for which the results for the Potency in experiment [1] and in experiment [3] were 23.7 µM (active) and 26.6 µM (active), respectively. Besides, the Potency entry in experiment [2], in experiment [4] and in experiment [5] was “inactive” in each case.
`CCCCCCCCCCCCCCCCSCC(COC)COP(=O)([O-])OCC[N+](C)(C)C` (centres undefined): the Potency entry in experiment [1], in experiment [2], in experiment [3], in experiment [4] and in experiment [5] was “inactive” in each case.
